Out of some 2,100 compounds screened, about 670 (32%) were called active. Another 50% or so got no clear call; they are omitted. Calls come from the whole dose curve; as a rule, active = well fitted inhibition curve with a large enough effect; inconclusive = small, poorly fitted or top-dose-only effect; inactive = no such curve, though single readings can be large or run the other way. The list shows a part of the results.
assay: CMV-Luciferase Counterscreen for Inhibitors of ATXN expression; settings: HEK-293 CMV-luciferase reporter, luminescence, 24 h; series mostly up to 57.5 µM; activity change, negative = inhibition: at the top concentration; note: nearly all actives have a fitted effect of over 55% in size
% is set by controls: 0 for no effect and ±100 for the full control effect; potency is the fitted concentration of half-maximal effect.

With `CCCOCc1ccc(O)c2ncccc12` as the molecule, how does the Potency read?
The Potency was 20 µM (active).

Which Potency does the source give for `CCC(=O)NC(c1ccco1)c1cc(Br)c2cccnc2c1O` (centres undefined) here?
The Potency was 8.91 µM (active).

With `COc1cccc2c1C(=O)C=C(C)C2=O` as the molecule, how does the Potency read?
The Potency was 22.4 µM (active).

For `O=C(CN1C(=O)c2ccccc2S1(=O)=O)Nc1ncc(Cl)cc1Cl`, which Potency is on record?
The Potency was 3.16 µM (active).

Which Potency does the source give for `OCCNc1c2ccccc2nc2c(F)c(F)c(F)c(F)c12` here?
The Potency was 7.94 µM (active).

Which Potency does the source give for `CNC(=O)c1sc(N2N=C3/C(=C/c4ccccc4)CCCC3C2c2ccccc2)nc1C` (centres undefined) here?
The Potency was 7.94 µM (active).

For `Nc1c2ccccc2nc2ccccc12`, which Potency is on record?
Its Potency is 4.47 µM (active).

Which Potency does the source give for `CC(C)CCn1c(N)c(S(=O)(=O)c2cccs2)c2nc3ccccc3nc21` here?
The Potency was 3.16 µM (active).

Which Potency does the source give for `COC(=O)c1cc(NC(=O)c2cc(-c3ccc(C(F)(F)F)cc3)oc2C(F)(F)F)ccc1N1CCOCC1` here?
Its Potency is 22.4 µM (active).

Which Potency does the source give for `COc1ccc(CC(=O)Nc2nc(-c3ccc(F)c(F)c3)cs2)cc1OC` here?
Its Potency is 6.31 µM (active).

With `O=c1[nH]c(CN2CCN(c3ncccn3)CC2)nc2c(Br)cc(Br)cc12` as the molecule, how does the activity change, negative = inhibition read?
Its activity change, negative = inhibition is -16.4% [at 11.4 µM] (inactive).

For `N=c1c2c(n(Cc3ccc(Br)cc3)c3c1CCC3)CCCC2`, which Potency is on record?
The Potency was 0.501 µM (active).

Which Potency does the source give for `C(=NN1CCCCCC1)c1ccc2ccccc2n1` here?
The Potency was 15.8 µM (active).

With `Cc1onc(-c2c(Cl)cccc2Cl)c1C(=O)N/N=C(\N)COc1ccc(Cl)cc1` as the molecule, how does the Potency read?
The Potency was 3.55 µM (active).

With `COC(=O)c1ccc(Oc2nc(NC(C)C)nc(N(C)C)n2)cc1` as the molecule, how does the activity change, negative = inhibition read?
The activity change, negative = inhibition was -22.6% [at 11.4 µM] (inactive).

For `CN(C)CCNc1ncnc2c1sc1nc(N3CCCC3)c3c(c12)CC(C)(C)OC3`, which “activity change, negative = inhibition” value is on record?
The value was 42.2% (inactive).

For `COC(=O)c1c(NC(=O)/C=C/C(=O)O)sc(C)c1-c1ccc(C(C)C)cc1`, which Potency is on record?
The Potency was 14.1 µM (active).

Which Potency does the source give for `Nc1nonc1-n1nnc(C(=O)N/N=C/c2ccccc2O)c1CN1CCCC1` here?
The Potency was 10 µM (active).

With `CCn1cc(C(=O)NCc2ccccc2)c(=O)c2cc(F)c(N3CCN(C(=O)c4ccco4)CC3)cc21` as the molecule, how does the Potency read?
The Potency was 25.1 µM (active).

With `NC(Cc1ccc(C(F)(F)F)cc1)c1csc(Nc2ccc(C(=O)NCc3ccco3)cn2)n1` (centres undefined) as the molecule, how does the activity change, negative = inhibition read?
Its activity change, negative = inhibition is -23.4% [at 11.4 µM] (inactive).

For `C/C(=N\NC(=O)C(C)n1nc(C)c([N+](=O)[O-])c1C)c1ccccc1O` (centres undefined), which Potency is on record?
The Potency was 2.51 µM (active).

With `O=C(CSc1nnc(-c2ccc(Br)cc2)o1)Nc1cccc(C(=O)O)c1` as the molecule, how does the Potency read?
The Potency was 4.47 µM (active).

For `Cc1ccc(-c2c(C#N)c(N)n3c(nc4ccccc43)c2C#N)cc1`, which Potency is on record?
The Potency was 7.08 µM (active).

With `Cn1c(-[n+]2c(-c3ccccc3)cc(-c3ccccc3)cc2-c2ccccc2)nc2c([N+](=O)[O-])cccc21` as the molecule, how does the activity change, negative = inhibition read?
The activity change, negative = inhibition was 0.1% [at 11.4 µM] (inactive).

With `CN(C)CCNC(=O)c1cccc(-c2cnc3c(NC=O)cc(-c4cccc(C(F)(F)F)c4)cn23)c1` as the molecule, how does the Potency read?
The Potency was 22.4 µM (active).

Which Potency does the source give for `Cc1noc(C)c1CSCC(=O)Nc1nc(-c2ccc(F)c(F)c2)cs1` here?
Its Potency is 25.1 µM (active).

With `CCCCC(=O)NC(c1ccccc1OC)c1ccc2cccnc2c1O` (centres undefined) as the molecule, how does the Potency read?
The Potency was 2.82 µM (active).

Which Potency does the source give for `COc1cc2[nH]c(=O)n(CCCCCC(=O)N3CC=C(c4ccccc4)CC3)c(=O)c2cc1OC` here?
Its Potency is 3.16 µM (active).

With `Cc1ccc(-n2c(-c3ccccc3)c[n+]3c2CCc2ccccc2-3)c(C)c1` as the molecule, how does the Potency read?
The Potency was 0.794 µM (active).

For `COc1ccc(C)cc1Nc1nc(N)c2cc(OC)c(OC)cc2n1`, which activity change, negative = inhibition is on record?
The activity change, negative = inhibition was -12.3% [at 11.4 µM] (inactive).

For `Cc1c(C(=O)N/N=C/c2c(O)ccc3ccccc23)nnn1-c1nonc1N`, which Potency is on record?
The Potency was 0.282 µM (active).

Which activity change, negative = inhibition does the source give for `CCCCC1C(=O)CC[C@H]2[C@@H]1CC(=O)[C@@H]2C/C=C\CCCC(=O)O` (some centres undefined) here?
Its activity change, negative = inhibition is 4.23% [at 11.4 µM] (inactive).

With `Clc1ccccc1C(c1ccccc1)(c1ccccc1)n1ccnc1` as the molecule, how does the Potency read?
The Potency was 3.16 µM (active).

With `Cc1ccc2nc(N(CCCN(C)C)C(=O)c3ccc(S(=O)(=O)N4CCCCCC4)cc3)sc2c1` as the molecule, how does the activity change, negative = inhibition read?
Its activity change, negative = inhibition is -18.5% [at 11.4 µM] (inactive).

Which “activity change, negative = inhibition” value does the source give for `Cn1c(CCc2nc3ccccc3[nH]2)nnc1SCC#N` here?
Its value is -22.2% (inactive).

With `FC(F)(F)c1ccc(N2CCN(c3cc(-c4ccccc4)nc4ncnn34)CC2)nc1` as the molecule, how does the Potency read?
The Potency was 1.58 µM (active).

With `O=C(N/N=C/c1ccc([N+](=O)[O-])s1)c1ccccc1` as the molecule, how does the Potency read?
Its Potency is 7.94 µM (active).

Which “activity change, negative = inhibition” value does the source give for `CC(C)(C)c1ccc(OCCn2nc(C(=O)O)c3ccccc3c2=O)cc1` here?
Its value is -11.4% (inactive).

For `CCOc1ccc(NC(=O)Nc2nnc(CC(=O)NCc3ccccc3)s2)cc1`, which “activity change, negative = inhibition” value is on record?
The value was -1.51% (inactive).

For `O=C1C(SCCO)=C(SCCO)C(=O)c2ccccc21`, which Potency is on record?
Its Potency is 8.91 µM (active).

With `O=C(CSCC(=O)Nc1ccccc1)N/N=C/c1c(O)ccc2ccccc12` as the molecule, how does the Potency read?
The Potency was 0.501 µM (active).

For `C=C(C)Cn1c(SCC(=O)N/N=C/c2c(O)ccc3ccccc23)nc2ccccc2c1=O`, which Potency is on record?
The Potency was 22.4 µM (active).

For `CC(=O)NC(c1ccc(C(C)C)cc1)c1ccc2cccnc2c1O` (centres undefined), which Potency is on record?
Its Potency is 1.26 µM (active).

With `CN1CCN(c2cc(-c3cc(O)c4ncccc4c3)ccn2)CC1` as the molecule, how does the Potency read?
The Potency was 14.1 µM (active).

For `COc1ccc(CC(=O)N/N=C(\C)c2ccccn2)cc1`, which Potency is on record?
Its Potency is 8.91 µM (active).

For `COc1cc(C#Cc2c(-c3cncn3C)n(C)c3ccc(-c4ccc(CN5CCOCC5)cc4)cc23)cc(OC)c1`, which activity change, negative = inhibition is on record?
Its activity change, negative = inhibition is -6.42% [at 11.4 µM] (inactive).

For `Oc1c(C(c2ccccn2)N2CCCCC2)cc(Cl)c2cccnc12` (centres undefined), which “activity change, negative = inhibition” value is on record?
Its value is -10.9% (inactive).

Which Potency does the source give for `COc1ccccc1-c1cc2nc(-c3ccccc3)cc(N3CCN(C(=O)c4ccco4)CC3)n2n1` here?
Its Potency is 7.94 µM (active).

With `CCN(CC)S(=O)(=O)c1ccc(N/N=C/c2ccc(O)cc2O)nc1` as the molecule, how does the Potency read?
Its Potency is 1.26 µM (active).

Which “activity change, negative = inhibition” value does the source give for `O=S(=O)(Cc1cc(NCc2ccccc2)nc(-c2ccccn2)n1)c1ccccc1` here?
The value was -28.9% (inactive).

With `Oc1ccc(Cc2ccccc2)c2cccnc12` as the molecule, how does the Potency read?
Its Potency is 11.2 µM (active).

With `N#Cc1ccccc1NC(=O)C1SC(=Nc2ccccc2)C(C(=O)Nc2ccc(Cl)cc2)=C1N` (centres undefined) as the molecule, how does the activity change, negative = inhibition read?
Its activity change, negative = inhibition is -20.6% [at 11.4 µM] (inactive).

For `CN(C)c1ccc(Cc2cc3c(O)ccc(O)c3cc(Cc3ccc(N(C)C)cc3)c2=O)cc1`, which activity change, negative = inhibition is on record?
Its activity change, negative = inhibition is -9.62% [at 11.4 µM] (inactive).

With `Oc1cccc(C(Nc2nccs2)c2ccc3cccnc3c2O)c1` (centres undefined) as the molecule, how does the Potency read?
The Potency was 2.82 µM (active).

With `NS(=O)(=O)c1ccc(N2N=C(c3ccccc3)CC2c2cccc(Br)c2)cc1` (centres undefined) as the molecule, how does the Potency read?
The Potency was 17.8 µM (active).

Which Potency does the source give for `Cc1cc2sc3ccc(C#CC4(O)CCCCC4)cc3c(=O)c2cc1C` here?
Its Potency is 0.0316 µM (active).

Which Potency does the source give for `COc1ccc(N2CCN(C(=O)c3cc4c(C)nc5ccccc5c4o3)CC2)cc1` here?
The Potency was 22.4 µM (active).

For `CC(=O)N1c2ccc(S(=O)(=O)N3CCC(C(=O)N4CCN(c5ccc(Cl)cc5)CC4)CC3)cc2CC1C` (centres undefined), which Potency is on record?
The Potency was 7.94 µM (active).

For `Cc1nn(C)c(C)c1NC(=O)CSc1nc(Cc2ccccc2)nc2c1cnn2-c1ccccc1`, which activity change, negative = inhibition is on record?
The activity change, negative = inhibition was -7.1% [at 11.4 µM] (inactive).

With `CCC(=O)NC(c1cc(Cl)c2cccnc2c1O)C(C)C` (centres undefined) as the molecule, how does the Potency read?
Its Potency is 3.98 µM (active).

With `COc1cc2c3nnc(-c4ccc(F)cc4)c-3cn(Cc3ccc(C)cc3)c2cc1OC` as the molecule, how does the “activity change, negative = inhibition” value read?
Its value is 16.9% (inactive).

For `Cc1ccc(/C=C2\SC(=S)N(CCCC(=O)Nc3ccc(O)cc3)C2=O)cc1`, which Potency is on record?
Its Potency is 3.16 µM (active).

With `COc1cc(/C=C/C(=O)c2ccc(C)c([N+](=O)[O-])c2)cc(OC)c1O` as the molecule, how does the “activity change, negative = inhibition” value read?
Its value is -13.8% (inactive).

Which Potency does the source give for `COc1ccc(C(=O)NC(=S)NNC(=O)c2c(-c3ccccc3)noc2C)cc1OC` here?
Its Potency is 10 µM (active).

Which “activity change, negative = inhibition” value does the source give for `CCOc1cc([C@@H]2C[C@H]3CN(c4ccccc4)C(=O)[C@]34CCCN24)ccc1OC` here?
Its value is 4.3% (inactive).

With `C/C(=N\Nc1cc(N2CCOCC2)nc(C)n1)c1cccc([N+](=O)[O-])c1` as the molecule, how does the activity change, negative = inhibition read?
Its activity change, negative = inhibition is -9.23% [at 11.4 µM] (inactive).

For `CC1CCN(Cc2c(C(=O)N/N=C/c3ccccc3O)nnn2-c2nonc2N)CC1`, which Potency is on record?
The Potency was 1.58 µM (active).

Which Potency does the source give for `Cc1ccc(C)c(N2CCN(C(=O)CCCCCn3c(=S)[nH]c4ccc(N5CCOCC5)cc4c3=O)CC2)c1` here?
Its Potency is 3.16 µM (active).

With `Cc1[nH]n2c(=O)cc(C(C)(C)C)nc2c1-c1ccccc1` as the molecule, how does the Potency read?
Its Potency is 3.55 µM (active).

For `O=C(Nc1ccc(Cl)c(Cl)c1)c1cccc(S(=O)(=O)NCc2cccnc2)c1`, which Potency is on record?
Its Potency is 1.58 µM (active).

Which “activity change, negative = inhibition” value does the source give for `Cc1ccc(C)c(/C=C/C(=O)c2ccccc(=O)c2O)c1` here?
The value was -25.3% (inactive).

With `O=C(CNC(=O)c1cccc(F)c1)N/N=C/c1cc(Br)ccc1OC(=O)/C=C/c1ccco1` as the molecule, how does the Potency read?
The Potency was 4.47 µM (active).

With `O=C(NNC1=Nc2ccccc2SC1)c1ccc(Cl)cc1` as the molecule, how does the Potency read?
The Potency was 1.78 µM (active).

For `COc1ccc(Cc2nnc(N/N=C/c3ccc(O)cc3)[nH]c2=O)cc1OC`, which Potency is on record?
The Potency was 0.891 µM (active).

Which Potency does the source give for `Cc1ccc(/C=N/Nc2ccnc3cc(Cl)ccc23)c(C)c1` here?
Its Potency is 14.1 µM (active).

Which activity change, negative = inhibition does the source give for `CCn1c2ccccc2c2cc(NC(=O)COC(=O)c3ccccc3F)ccc21` here?
The activity change, negative = inhibition was 9.52% [at 11.4 µM] (inactive).

With `Cc1cc(C)c(C(=O)N2CCCC(N3CCN(c4cccc(C(F)(F)F)c4)CC3)C2)o1` (centres undefined) as the molecule, how does the Potency read?
Its Potency is 3.55 µM (active).

With `Cc1nn(-c2ccccn2)c2c1C(=O)CC(C)(C)C2N=[N+]=[N-]` (centres undefined) as the molecule, how does the activity change, negative = inhibition read?
Its activity change, negative = inhibition is -24.8% [at 11.4 µM] (inactive).

For `CC(C)C[C@H](NC(=O)c1[nH]cnc1C(=O)Nc1ccc(CNC(=O)OC(C)(C)C)cc1)C(=O)OCc1ccccc1`, which activity change, negative = inhibition is on record?
The activity change, negative = inhibition was -24.4% [at 11.4 µM] (inactive).

From PubChem BioAssay AID1745847 (National Center for Advancing Translational Sciences (NCATS), 2022)
